Data published in the supplement of paper PMC8728848.
About 410 targets per protein were measured; listed, in parts, are those with the strongest signals and a random draw of the rest.

Legend:
Assay in all cases: glycan array binding signal (z-score within array); higher = stronger binding
Details in all cases: glycan notation: IUPAC condensed, linker removed
[1] = molecular target: Fuc(a1-2)Gal(b1-3)GalNAc(a1-3)[Fuc(a1-2)]Gal(b1-4)GlcNAc
In short: (§1)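 Negative Z-scores can be read as non-binding. The Z-score is calculated within each array and then averaged across arrays of one protein sequence at different concentrations or buffers and across linkers. Arrays, 3228 in all, were curated from the Consortium for Functional Glycomics database and kept only where the protein sequence was available.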

[2] = molecular target: Fuc(a1-2)Gal(b1-3)GlcNAc(b1-2)Man(a1-3)[Fuc(a1-2)Gal(b1-3)GlcNAc(b1-2)Man(a1-6)]Man(b1-4)GlcNAc(b1-4)GlcNAc
In short: as §1

[3] = molecular target: Fuc(a1-2)Gal(b1-3)GlcNAc6S
In short: as §1

[4] = molecular target: Fuc(a1-2)Gal(b1-3)[Fuc(a1-4)]GlcNAc
In short: as §1

[5] = molecular target: Fuc(a1-2)Gal(b1-3)[Fuc(a1-4)]GlcNAc(b1-3)[Gal(b1-4)GlcNAc(b1-6)]Gal(b1-4)Glc
In short: as §1

[6] = molecular target: Fuc(a1-2)[Gal(a1-4)]Gal(b1-4)GlcNAc
In short: as §1

[7] = molecular target: Fuc(a1-2)[GalNAc(a1-3)]Gal(b1-3)GalNAc(a1-3)[Fuc(a1-2)]Gal(b1-4)GlcNAc
In short: as §1

[8] = molecular target: Fuc(a1-3)[Gal(b1-4)]GlcNAc(b1-2)Man
In short: as §1

[9] = molecular target: Fuc(a1-3)[Gal(b1-4)]GlcNAc(b1-6)GalNAc
In short: as §1

[10] = molecular target: Gal(a1-4)Gal(b1-4)GlcNAc(b1-2)Man(a1-3)[Gal(a1-4)Gal(b1-4)GlcNAc(b1-2)Man(a1-6)]Man(b1-4)GlcNAc(b1-4)GlcNAc
In short: as §1

[11] = molecular target: Gal(a1-4)Gal(b1-4)GlcNAc(b1-3)Gal(b1-4)Glc
In short: as §1

[12] = molecular target: Gal(b1-3)Gal
In short: as §1

[13] = molecular target: Gal(b1-3)Gal(b1-4)GlcNAc
In short: as §1

[14] = molecular target: Gal(b1-3)GalNAc(b1-3)Gal
In short: as §1

[15] = molecular target: Gal(b1-3)GlcNAc
In short: as §1

[16] = molecular target: Gal(b1-3)[Neu5Ac(a2-6)]GlcNAc(b1-4)Gal(b1-4)Glc
In short: as §1

[17] = molecular target: Gal(b1-4)GlcNAc(b1-2)[Gal(b1-4)GlcNAc(b1-4)]Man(a1-3)[Gal(b1-4)GlcNAc(b1-2)Man(a1-6)]Man(b1-4)GlcNAc(b1-4)GlcNAc
In short: as §1

[18] = molecular target: Gal(b1-4)GlcNAc(b1-3)Gal(b1-4)GlcNAc(b1-2)Man(a1-3)[Gal(b1-4)GlcNAc(b1-3)Gal(b1-4)GlcNAc(b1-2)Man(a1-6)]Man(b1-4)GlcNAc(b1-4)[Fuc(a1-6)]GlcNAc
In short: as §1

[19] = molecular target: Gal(b1-4)GlcNAc(b1-3)Gal(b1-4)GlcNAc(b1-3)Gal(b1-4)GlcNAc(b1-2)[Gal(b1-4)GlcNAc(b1-3)Gal(b1-4)GlcNAc(b1-3)Gal(b1-4)GlcNAc(b1-6)]Man(a1-6)[Gal(b1-4)GlcNAc(b1-3)Gal(b1-4)GlcNAc(b1-3)Gal(b1-4)GlcNAc(b1-2)Man(a1-3)]Man(b1-4)GlcNAc(b1-4)[Fuc(a1-6)]GlcNAc
In short: as §1

[20] = molecular target: Gal(b1-4)GlcNAc(b1-3)Gal(b1-4)GlcNAc(b1-3)Gal(b1-4)GlcNAc(b1-3)Gal(b1-4)GlcNAc(b1-3)Gal(b1-4)GlcNAc(b1-2)[Gal(b1-4)GlcNAc(b1-3)Gal(b1-4)GlcNAc(b1-3)Gal(b1-4)GlcNAc(b1-3)Gal(b1-4)GlcNAc(b1-3)Gal(b1-4)GlcNAc(b1-6)]Man(a1-6)[Gal(b1-4)GlcNAc(b1-3)Gal(b1-4)GlcNAc(b1-3)Gal(b1-4)GlcNAc(b1-3)Gal(b1-4)GlcNAc(b1-3)Gal(b1-4)GlcNAc(b1-2)Man(a1-3)]Man(b1-4)GlcNAc(b1-4)[Fuc(a1-6)]GlcNAc
In short: as §1

[21] = molecular target: Gal(b1-4)GlcNAc(b1-3)Gal(b1-4)GlcNAc(b1-3)[Gal(b1-4)GlcNAc(b1-3)Gal(b1-4)GlcNAc(b1-6)]GalNAc
In short: as §1

[22] = molecular target: Gal3S(b1-3)GlcNAc
In short: as §1

[23] = molecular target: Gal3S(b1-4)[Fuc(a1-3)]GlcNAc6S
In short: as §1

[24] = molecular target: Gal3S6S(b1-4)GlcNAc6S
In short: as §1

[25] = molecular target: Gal4S6S(b1-4)GlcNAc
In short: as §1

[26] = molecular target: GalNAc(b1-3)GalNAc
In short: as §1

[27] = molecular target: GalNAc(b1-6)GalNAc
In short: as §1

[28] = molecular target: GalNAc3S(b1-4)[Fuc(a1-3)]GlcNAc
In short: as §1

[29] = molecular target: Glc(b1-6)Glc
In short: as §1

[30] = molecular target: GlcNAc(a1-4)Gal(b1-4)GlcNAc(b1-3)Gal(b1-4)[Fuc(a1-3)]GlcNAc(b1-3)Gal(b1-4)[Fuc(a1-3)]GlcNAc
In short: as §1

[31] = molecular target: GlcNAc(b1-2)Gal(b1-3)GalNAc
In short: as §1

[32] = molecular target: GlcNAc(b1-3)Fuc
In short: as §1

[33] = molecular target: GlcNAc(b1-3)Gal(b1-4)GlcNAc(b1-2)Man(a1-3)[GlcNAc(b1-3)Gal(b1-4)GlcNAc(b1-2)Man(a1-6)]Man(b1-4)GlcNAc(b1-4)[Fuc(a1-6)]GlcNAc
In short: as §1

[34] = molecular target: GlcNAc(b1-3)[GlcNAc(b1-6)]Gal(b1-4)GlcNAc
In short: as §1

[35] = molecular target: GlcNAc(b1-4)GlcNAc(b1-4)GlcNAc(b1-4)GlcNAc(b1-4)GlcNAc
In short: as §1

[36] = molecular target: Man(a1-2)Man(a1-3)[Man(a1-6)]Man(a1-6)[Man(a1-2)Man(a1-3)]Man(b1-4)GlcNAc(b1-4)GlcNAc
In short: as §1

[37] = molecular target: Man(a1-3)[Man(a1-6)]Man(a1-6)[Man(a1-3)]Man(b1-4)GlcNAc(b1-4)GlcNAc
In short: as §1

[38] = molecular target: Neu5Ac(a2-3)Gal(b1-3)GalNAc(b1-4)[Neu5Ac(a2-3)]Gal(b1-4)Glc
In short: as §1

[39] = molecular target: Neu5Ac(a2-3)Gal(b1-3)GlcNAc(b1-2)Man
In short: as §1

[40] = molecular target: Neu5Ac(a2-3)Gal(b1-3)GlcNAc(b1-3)Gal(b1-4)GlcNAc
In short: as §1

[41] = molecular target: Neu5Ac(a2-3)Gal(b1-3)[GlcNAc(b1-6)]GalNAc
In short: as §1

[42] = molecular target: Neu5Ac(a2-3)Gal(b1-3)]Neu5Ac(a2-3)Gal(b1-4)]GlcNAc
In short: as §1

[43] = molecular target: Neu5Ac(a2-3)Gal(b1-4)GlcNAc(b1-2)Man(a1-3)[Neu5Ac(a2-3)Gal(b1-4)GlcNAc(b1-2)Man(a1-6)]Man(b1-4)GlcNAc(b1-4)[Fuc(a1-6)]GlcNAc
In short: as §1

[44] = molecular target: Neu5Ac(a2-3)Gal(b1-4)GlcNAc(b1-3)Gal(b1-4)GlcNAc
In short: as §1

[45] = molecular target: Neu5Ac(a2-3)Gal(b1-4)GlcNAc6S
In short: as §1

[46] = molecular target: Neu5Ac(a2-3)Gal(b1-4)[Fuc(a1-3)]GlcNAc(b1-2)Man
In short: as §1

[47] = molecular target: Neu5Ac(a2-6)Gal(b1-4)GlcNAc(b1-2)Man(a1-6)[Man(a1-3)]Man(b1-4)GlcNAc(b1-4)GlcNAc
In short: as §1

[48] = molecular target: Neu5Ac(a2-6)Gal(b1-4)GlcNAc(b1-3)Gal(b1-4)GlcNAc(b1-3)Gal(b1-4)GlcNAc(b1-2)Man(a1-3)[Neu5Ac(a2-6)Gal(b1-4)GlcNAc(b1-3)Gal(b1-4)GlcNAc(b1-3)Gal(b1-4)GlcNAc(b1-2)Man(a1-6)]GalNAc
In short: as §1

[49] = molecular target: Neu5Ac(a2-6)Gal(b1-4)GlcNAc(b1-3)Gal(b1-4)GlcNAc(b1-3)GalNAc
In short: as §1

[50] = molecular target: Neu5Ac(a2-6)Gal(b1-4)GlcNAc(b1-3)Gal(b1-4)GlcNAc(b1-3)[Neu5Ac(a2-6)Gal(b1-4)GlcNAc(b1-3)Gal(b1-4)GlcNAc(b1-6)]GalNAc
In short: as §1

[51] = molecular target: Neu5Ac(a2-6)Gal(b1-4)GlcNAc(b1-6)[Gal(b1-3)GlcNAc(b1-3)]Gal(b1-4)Glc
In short: as §1

[52] = molecular target: Neu5Ac(a2-6)GalNAc(b1-4)GlcNAc6S
In short: as §1

[53] = molecular target: Neu5Ac(a2-8)Neu5Gc(a2-3)Gal(b1-4)GlcNAc
In short: as §1

[54] = molecular target: Neu5Gc(a2-3)Gal(b1-4)GlcNAc(b1-3)Gal(b1-4)GlcNAc(b1-2)Man(a1-3)[Neu5Gc(a2-3)Gal(b1-4)GlcNAc(b1-3)Gal(b1-4)GlcNAc(b1-2)Man(a1-6)]Man(b1-4)GlcNAc(b1-4)GlcNAc
In short: as §1

B1: SJCP1531 (Schistosoma japonicum) (protein)
chain: MFKVRIINLVNISTVLLLINLLQTKSQVNVEQLVTVLEVNIKAQLKNKTTEVLVEWNPLYQDNSMPEYRKLLDETCKLFLPFVNEKVPPSTYGGECTNANFSEAPQDGSYSRVNAELRLIYKYSDNPQIQTDRLQDDLNDREEFITSESSFVAYNPKFTVKIEKLFIPISESQTTPPPTTAKNDASKKDDDDNGGEDSKAPIDTFAMTASGNKGKKDDDDNGGEDSKAPIDTFAMTASGSKDERSTWTIIGIITLVVLIFVVIGGGITVFVKRC
glycan array binding signal (z-score) [1]: -0.571 | glycan array binding signal (z-score) [2]: -0.207 | glycan array binding signal (z-score) [3]: -0.955 | glycan array binding signal (z-score) [4]: 0.144 | glycan array binding signal (z-score) [5]: 0.498 | glycan array binding signal (z-score) [6]: 0.12 | glycan array binding signal (z-score) [7]: -0.433 | glycan array binding signal (z-score) [8]: 0.026 | glycan array binding signal (z-score) [9]: 1.34 | glycan array binding signal (z-score) [10]: 2.24 | glycan array binding signal (z-score) [11]: 1.03 | glycan array binding signal (z-score) [12]: 3.29 | glycan array binding signal (z-score) [13]: 0.064 | glycan array binding signal (z-score) [14]: -0.062 | glycan array binding signal (z-score) [15]: 0.101 | glycan array binding signal (z-score) [16]: -1.38 | glycan array binding signal (z-score) [17]: 0.725 | glycan array binding signal (z-score) [18]: 2.21 | glycan array binding signal (z-score) [19]: 2.79 | glycan array binding signal (z-score) [20]: 2.63 | glycan array binding signal (z-score) [21]: 2.8 | glycan array binding signal (z-score) [22]: 0.215 | glycan array binding signal (z-score) [23]: 1.28 | glycan array binding signal (z-score) [24]: 3.17 | glycan array binding signal (z-score) [25]: -0.722 | glycan array binding signal (z-score) [26]: 0.218 | glycan array binding signal (z-score) [27]: 2.81 | glycan array binding signal (z-score) [28]: -1.15 | glycan array binding signal (z-score) [29]: -0.797 | glycan array binding signal (z-score) [30]: 2.8 | glycan array binding signal (z-score) [31]: -1.08 | glycan array binding signal (z-score) [32]: -0.112 | glycan array binding signal (z-score) [33]: -0.143 | glycan array binding signal (z-score) [34]: 0.523 | glycan array binding signal (z-score) [35]: -0.099 | glycan array binding signal (z-score) [36]: -1.4 | glycan array binding signal (z-score) [37]: -0.243 | glycan array binding signal (z-score) [38]: -1.32 | glycan array binding signal (z-score) [39]: -0.604 | glycan array binding signal (z-score) [40]: -0.438 | glycan array binding signal (z-score) [41]: 0.205 | glycan array binding signal (z-score) [42]: -0.188 | glycan array binding signal (z-score) [43]: -1.15 | glycan array binding signal (z-score) [44]: 2.53 | glycan array binding signal (z-score) [45]: 0.004 | glycan array binding signal (z-score) [46]: -0.84 | glycan array binding signal (z-score) [47]: -1.2 | glycan array binding signal (z-score) [48]: 3.3 | glycan array binding signal (z-score) [49]: 2.87 | glycan array binding signal (z-score) [50]: 3 | glycan array binding signal (z-score) [51]: 0.485 | glycan array binding signal (z-score) [52]: 0.413 | glycan array binding signal (z-score) [53]: -1.65 | glycan array binding signal (z-score) [54]: 0.86
